# KCNQ2 pot: potentiators of rat KCNQ2 potassium channel; 0.54% of 310,000 active; CHO-K1 KCNQ2, FluxOR thallium flux fluorescence; active compounds read high; B-score at 10 µM;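 active means fluorescence ratio B-score at least 3 SD of library B-scores, with initial fluorescence B-score within 3 of them, cut at about 5.3 in these data; same plate scores as AID 2156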;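 further: B-score of peak minus minimum over baseline fluorescence ratio after K+ and Tl+ stimulus; positive B-score means potentiation of KCNQ2 with more thallium influx and brighter signal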
# KCNQ2 inh: blocks the rat KCNQ2 potassium channel. O88943. CHO-K1 KCNQ2, FluxOR thallium flux, 20 min; active compounds read low. B-score at 10 µM. 1.1% of 310,000 active;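 active means fluorescence ratio B-score at most minus 3 library SDs, with starting brightness B-score within 2 library SDs, cut at about -5.5 in these data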
# KCNQ2 block conf: confirmation of rat KCNQ2 potassium channel inhibitors | shares compounds with KCNQ2 inh | KCNQ2-expressing cells, thallium flux, inhibition; active compounds read low | activity change, negative = inhibition, % at 10 µM | 57% of 1,000 active | AID 493025
# KCNQ1 spec: human KCNQ1 activity in KCNQ2 inhibitor specificity screen; activity change, negative = inhibition, % at 10 µM; 15% of 1,000 active; KCNQ1-expressing cells, FluxOR thallium flux fluorescence; active compounds read low; shares compounds with KCNQ2 inh;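 active means activity change at least 3 SD of negative controls below their mean in both duplicate wells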;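 further: CHO cells stably transfected with KCNQ1 and depolarized by potassium stimulus; peak minus minimum fluorescence over baseline after thallium addition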
# CHO Tl ctr: counter-screen for KCNQ2 inhibitors: effect in parental CHO cells | AID 493029 | thallium flux counter-screen; active compounds read low | shares compounds with KCNQ2 inh | 14% of 1,000 active | activity change, % at 10 µM
# KCNQ2 patch conf: confirmation of rat KCNQ2 potassium channel inhibitors; shares compounds with KCNQ2 inh; KCNQ2-expressing cells, automated patch clamp current; calls only at 10 µM; 49% of 550 active; AID 588531
# A number is an active result; - = inactive; . = not tested or not shown; + = active, no number. Most compounds without a hit are left out; they make up all but 1.6% or so of the library. Unless noted, how the calls were made is not given here.
SMILES,KCNQ2 pot,KCNQ2 inh,KCNQ2 block conf,KCNQ1 spec,CHO Tl ctr,others
O=C(Nc1nccs1)C1CC(=O)N(CCc2ccc(F)cc2)C1 (stereo not given),.,-,.,.,.,
COc1cc(OC)cc(C(=O)Nn2cc(C(=O)Nc3ccccc3F)c3ccccc3c2=O)c1,-,-7.1,-,-,-,
COc1ccc([C@H]2C(C#N)=C([S-])N[C@](C)(O)[C@@H]2[n+]2ccccc2)cc1,.,-,.,.,.,
COc1ccc(Cl)cc1NC(=O)CC1CCCC1,.,-,.,.,.,
COc1cc(NC(=O)CN(C)S(=O)(=O)c2ccc3c(c2)CC(C)N3C(C)=O)cc(OC)c1 (stereo not given),-,-,.,.,.,
Oc1ccc(C=Nc2ccc(N3CCOCC3)cc2)c(O)c1,.,-,.,.,.,
CN(Cc1ccccc1)C(NC(=O)c1ccco1)C(Cl)(Cl)Cl (stereo not given),-,-,.,.,.,
COCC1CCN(Cc2c(C(=O)N3CCc4ccccc4C3)nc3ccc(Cl)cn23)C1 (stereo not given),.,-,.,.,.,
Cc1nn(CC(=O)Nc2ccc(Cl)cc2Cl)c(=O)c2ccccc12,.,-,.,.,.,
Cc1ccc(Cc2nc3ccccc3[nH]2)cc1,.,-,.,.,.,
O=C(COC(=O)c1ccc([N+](=O)[O-])o1)Nc1cccc(S(=O)(=O)N2CCCCC2)c1,-,-,.,.,.,
Cc1ccc(CN=c2c([N+](=O)[O-])nn(-c3cccc(C)c3)n2O)cc1,-,-7,-19%,-,-,KCNQ2 patch conf=-
Cc1ccc(O)c(C2=NNC(c3ccc(Cl)cc3)C2)c1 (stereo not given),.,-,.,.,.,
Oc1ccc(Cl)cc1Nc1nc(NCC2CCCO2)c2ccccc2n1 (stereo not given),-,-,.,.,.,
Cc1ccc(OCCNC(=O)c2ccc3ccccc3n2)cc1,.,-,.,.,.,
COc1cc(OC)c(C(=O)Nc2cccc3ccccc23)cc1OC,.,-,.,.,.,
COC(=O)c1ccccc1NC(=O)CNCCc1ccc(OC)c(OC)c1,-,-,.,.,.,
CC(NC(=O)c1cccs1)C(S)c1ccccc1 (stereo not given),-,-11,-,-,-,
Cc1ccccc1OCC(=O)N1N=C(C(F)(F)F)CC1(O)C(C)(C)C (stereo not given),-,-8.2,-,-,-,
CCCCN(C)c1nc(-c2ccco2)c2c(c1C#N)CC(C)(C)OC2,-,-8.2,-,-,-,
C=CC[n+]1c(/C=C2\C=Cc3cc(C)ccc3N2CC)ccc2ccccc21,-,-9.8,-,-,-,
COc1cccc(C(C[N+](=O)[O-])c2c(C)[nH]n(-c3ccccc3)c2=O)c1 (stereo not given),-,-12,-,-,-,
O=C(NCC(c1ccco1)N1CCc2ccccc2C1)c1ccc(Cl)cc1 (stereo not given),-,-10,-31%,-30%,-22%,KCNQ2 patch conf=+
Cc1cc(C)c(C#N)c(N2CCN(c3ccccc3)CC2)n1,.,-,.,.,.,
CC1(C)C(C=C(Cl)Cl)C1C(=O)N/N=C/c1ccccc1F (stereo not given),-,-9.9,-28%,-,-,KCNQ2 patch conf=+
SMILES,KCNQ2 pot,KCNQ2 inh,KCNQ2 block conf,KCNQ1 spec,CHO Tl ctr,others
Cc1cccc(C(C(=O)NC2CCCC2)N(C(=O)c2csnn2)C2CC2)c1 (stereo not given),-,-,.,.,.,
COC(=O)c1cc(S(=O)(=O)NC2CCCCC2)cn1C,.,-,.,.,.,
CC(Oc1cccc(Cl)c1)C(=O)Nc1ccccc1N1CCCCC1 (stereo not given),-,-7.1,-,-,-,
COC(=O)c1ccc(OC)c(CSc2nnc(COc3ccc(OC)cc3)o2)c1,.,-,.,.,.,
COc1ccc(Cn2c(=O)[nH]c3cc(C(=O)N4CCN(Cc5ccccc5)CC4)ccc3c2=O)cc1,.,-,.,.,.,
O=C(NCCCN1CCOCC1)/C(=C/c1cccs1)NC(=O)c1ccccc1,-,-,.,.,.,
Cc1ccc(/C=C2/Sc3ccc(C(=O)NCCN4CCOCC4)cc3NC2=O)cc1,.,-,.,.,.,
Cc1ccc(NS(=O)(=O)c2c(C)[nH]c(C)c2C(=O)N2CCCCC2)c(Br)c1,-,-,.,.,.,
CCOc1cc(C(=O)NCCCNC(=O)c2cc(OCC)c(OCC)c(OCC)c2)cc(OCC)c1OCC,-,-,.,.,.,
c1ccc(N2CCN(c3ccccc3)C2c2cccs2)cc1,-,-7,-,-,-,
CSCCC(NC(=O)COc1ccccc1)C(=O)NCCOc1ccc(C)cc1 (stereo not given),.,-,.,.,.,
CSCCC(NC(=O)c1ccccc1Br)C(=O)N1CCC(C)CC1 (stereo not given),-,-12,-36%,-39%,-30%,KCNQ2 patch conf=+
CCC(C)Sc1cccc(-c2nc3cc(C)ccn3c2NCc2ccccc2)c1 (stereo not given),-,-6.73,-,-,-,
CCN(CC)CCN(C(=O)c1ccc2c(c1)CCCC2)c1nc2ccc(C)cc2s1,.,-,.,.,.,
CN(C(=O)COC(=O)C1CCN(S(=O)(=O)c2ccc3c(c2)OCCO3)CC1)C1CCCCC1,.,-,.,.,.,
CC(C)(C)OC(=O)NCCc1nnc(SCc2c(Cl)cccc2Cl)o1,.,-,.,.,.,
COc1ccc(-c2cc(C(=O)N(C)CC(=O)Nc3cccc(F)c3)c3ccccc3n2)cc1,.,-,.,.,.,
COc1cc(/C=C/C(=O)N(Cc2ccccc2)c2ccccn2)cc(OC)c1OC,-,-7.93,-29.0%,-,-,KCNQ2 patch conf=+
O=C(Cc1ccccc1)NCC(=O)Nc1ccccc1Br,.,-,.,.,.,
O=C(COC(=O)c1cccc(S(=O)(=O)N2CCCC2)c1)Nc1ccccc1,-,-,.,.,.,
COc1ccc(/C=N/OC(=O)c2ccc(Cl)cc2)c(Cl)c1OC,-,-,.,.,.,
Cc1nc(N2CCN(c3ccccn3)CC2)c2c(C)c(C(=O)N3CCN(c4cccc(Cl)c4)CC3)sc2n1,.,-,.,.,.,
COC(=O)NN1C(=O)C(c2ccccc2)=C(c2ccc(Cl)cc2)C1=O,-,-8.8,-,-,-,
O=C(NCC1CCCN(C(=O)CN2CCCCC2)C1)c1ccccc1Cl (stereo not given),-,-,.,.,.,
Cc1onc(-c2ccccc2Cl)c1C(=O)NCCn1c(C)cc2ccccc21,-,-12,-36%,-,-,KCNQ2 patch conf=+
SMILES,KCNQ2 pot,KCNQ2 inh,KCNQ2 block conf,KCNQ1 spec,CHO Tl ctr,others
CCOC(=O)CN1C(=O)CCSc2ccc(Cl)cc21,.,-,.,.,.,
CNC(=O)c1[nH]cnc1C(=O)NCC(=O)OCc1ccccc1,.,-,.,.,.,
Cc1cccc(-c2noc(CN(C)S(=O)(=O)c3cc(Cl)ccc3Cl)n2)c1,-,-10.6,-,-,-,
CCOc1cc(CNCCO)cc(Br)c1OCc1ccc(Cl)cc1,-,-8.06,-,-,-,
CC(C)CN(C)Cc1c(C(=O)N2CCc3ccccc3C2)nc2ccc(Cl)cn12,-,-8.7,-32%,-38%,-25%,KCNQ2 patch conf=+
O=C(CN(C(=O)CCC(=O)Nc1nccs1)c1cccc(F)c1)NCCc1ccccc1,.,-,.,.,.,
COc1ccc(C(c2c(O)ccc3ccccc23)N2CCOCC2)c(OC)c1 (stereo not given),-,-10,-32%,-,-,KCNQ2 patch conf=-
COc1ccccc1NC(=O)C(C)OC(=O)C1CCC(C(C)(C)C)CC1 (stereo not given),-,-8.42,-31.0%,-,-,KCNQ2 patch conf=-
O=C1/C(=C\c2ccncc2)CCc2ccccc21,.,-,.,.,.,
CC(C)=CCc1c(O)cc2oc3c(CC=C(C)C)c(O)c(O)c(CC=C(C)C)c3c(=O)c2c1O,-,-11.9,-48.0%,-42.5%,-27.5%,KCNQ2 patch conf=-
Cc1ccc(C)c(OC(=O)CN2C(=O)c3ccccc3C2=O)c1,-,-,.,.,.,
Cc1cccc(NC(=O)NCCCCc2ccccc2)c1,.,-,.,.,.,
Cc1cc(C(=O)CN2C(=O)C(=O)N(CC(C)C)C2=O)c(C)n1-c1ccccc1F,.,-,.,.,.,
COc1cccc(NC(=O)C(NCC2CCCCC2)c2ccccc2)c1 (stereo not given),-,-10,-28%,-,-,KCNQ2 patch conf=+

# Source: PubChem (Johns Hopkins Ion Channel Center)
